Measurements: PubChem BioAssay AID720553 (National Center for Advancing Translational Sciences (NCATS), 2013)
The whole screen tested about 340,000 compounds, of which about 3,300 (0.97%) were called active. What follows is part of a selection rich in actives, with near analogues and random picks from the rest. A number with no mark means an inactive call.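 Rule for the calls: active = maximum activity change below -70%; inconclusive = maximum activity change from -70% to -50%; inactive = maximum activity change above -50%.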

system: Potassium voltage-gated channel subfamily H member 2, brain isoform KCNH2 3.1 (human); test: qHTS for Inhibitors of KCHN2 3.1: Mutant qHTS; details: U2OS KCNH2 3.1, thallium flux FluxOr; active compounds read low
Outline: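 FluxOr-based Tl+ influx in U2OS cells transduced with KCNH2 3.1 virus; rate constants normalized to DMSO controls.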
% is set by controls: 0 for no effect and ±100 for the full control effect.

Row | SMILES | activity change
1 | Cc1ccc([C@H]2N[C@]3(CCCN(Cc4ccccc4)C3=O)[C@H]3C(=O)N(Cc4ccccc4)C(=O)[C@@H]23)cc1 | 4.9%
2 | CCCCCCN1C[C@@H](O)[C@H](n2cc(COC(=O)c3ccccc3)nn2)C[C@@H]1c1ccc(Cl)cc1 | -8%
3 | O=C(NCCOc1ccccc1)N1[C@H]2CC[C@@H]1C=C(c1ccc(F)cc1OCc1ccccc1)C2 | -21.8%
4 | O=C(Nc1ccncc1)Nc1ccc(F)cc1 | 20.7%
5 | CCN(CC)CCN(C(=O)c1ccc2c(c1)CCCC2)c1nc2c(OC)cccc2s1 | -48.3%
6 | C#CCOCCOCCOCCNc1nc(N2CCN(C(=O)C(Cc3ccc(O)cc3)n3cc(C(N)CC(C)C)nn3)CC2)nc(N2CCN(C(=O)C(Cc3ccc(O)cc3)n3cc(C(N)C(C)CC)nn3)CC2)n1 (stereo not given) | -9.18%
7 | COc1ccc(C(CCNCc2ccccc2F)c2ccc(F)cc2)cc1 (stereo not given) | -100% (active)
8 | COCCCn1c(=O)/c(=C/c2ccccc2OC(C)C)s/c1=C(\C#N)C(=O)Nc1ccc(C(=O)O)cc1 | 1.1%
9 | C=C(C)COc1ccc(-c2nc(N)ncc2-c2ccccc2OC)c(O)c1 | -6.62%
10 | O=C(C1CCN(C2CCN(Cc3ccc4cc(F)ccc4n3)CC2)CC1)N1CCCC1 | -46.6%
11 | COc1ccc(CC(=O)Nc2c(C(N)=O)oc3ccccc23)cc1 | -8.15%
12 | O=C(CSc1nc2[nH]ncc2c(=O)n1-c1ccccc1)N1CCCc2ccccc21 | -184% (active)
13 | Cc1ccccc1NC(=O)c1cnn(-c2ccccc2)c1NC(=O)c1ccco1 | 11.4%
14 | Nc1ccc2nc3c(=O)[nH]c(=S)[nH]c3nc2c1 | -92.4% (active)
15 | CC(C)c1cc(C(=O)N(C)C2CCCN(Cc3ccccc3F)C2)n(C)n1 (stereo not given) | -13.2%
16 | O=C(Nc1nncs1)c1ccccc1NS(=O)(=O)c1cccs1 | -71.4% (active)
17 | COc1ccc(CN2C(=O)C(CC(=O)NCCCCc3ccccc3)CC(C(=O)N3CCOCC3)=C2C)cc1 (stereo not given) | -14.3%
18 | Cc1nc2nc[nH]n2c(=O)c1C/C=C/c1ccccc1 | -5.87%
19 | CCOc1ccc(NC(=O)CN2CCN(CC(=O)Nc3ccc(OC)cc3)CC2)cc1 | -89.9% (active)
20 | Cc1ccc(S(=O)(=O)N2C[C@]3(O)C[C@@H]4C(=O)N(c5ccccc5)C(=O)[C@@H]4C[C@]3(OC(=O)NC3CC3)C2)cc1 | -5.83%
21 | O=C1CC[C@H](O)CCN1[C@H](CSc1ccc(Br)cc1)Cc1ccccc1 | 8.81%
22 | COc1cc(NC(=O)c2[nH]cnc2C(N)=O)cc(C(=O)Nc2cccc(C(F)(F)F)c2)c1 | -24.6%

Row | SMILES | activity change
23 | COc1ccc(NC(=O)c2cc(-c3ccc(C)o3)nc3ccccc23)cc1 | -28.1%
24 | COCCCNC(=O)COc1cc(C)c(Cl)c(C)c1 | 30.5%
25 | S=C1SCN(CCN2CCOCC2)CN1Cc1ccccc1 | -10.5%
26 | COc1ccccc1C(=O)NC(=S)Nc1ccc(N2CCOCC2)cc1 | 6.65%
27 | O=C(NCCN1CCOCC1)c1cccc(S(=O)(=O)Nc2ccc(F)cc2)c1 | -9.37%
28 | O=C(O)c1c(NC(=O)N2CCCC2)sc2c1CCCC2 | -0.215%
29 | Cc1nc(N2CCN(c3ccccn3)CC2)c2c(C)c(C(=O)Nc3ccc(F)c(Cl)c3)sc2n1 | -77.6% (active)
30 | O=C(CSc1nnc(-c2cnccn2)n1Cc1ccco1)c1ccc(Cl)c(Cl)c1 | -196% (active)
31 | COc1cccc(N2CC(NS(=O)(=O)c3cccs3)CC2=O)c1 (stereo not given) | -5.41%
32 | CSc1ccc(NC(=O)N2CC(C)OC(C)C2)cc1 (stereo not given) | 8.24%
33 | O=C(O)C(=Cc1ccc([N+](=O)[O-])cc1)CCc1ccccc1 | -2.12%
34 | C[C@H]1CN([C@@H](C)CO)C(=O)CCCn2cc(nn2)CO[C@@H]1CN(C)S(=O)(=O)c1ccccc1C#N | -13.5%
35 | CCN(C(=O)COC(=O)CCOc1cccc(C)c1)c1c(N)n(Cc2ccccc2)c(=O)[nH]c1=O | 11.4%
36 | C[C@@H]1CN([C@@H](C)CO)C(=O)CCCn2nncc2CO[C@H]1CN(C)C(=O)Nc1ccc(C(F)(F)F)cc1 | -12.6%
37 | O=C(CN1CCN(c2ccccc2)CC1)Nc1ccc(F)cc1 | 0.316%
38 | CC1CCC2(CC1)NC(=O)N(CC(=O)NCc1ccco1)C2=O (stereo not given) | 15.5%
39 | COc1cccc(-c2noc(C3CCCN(C(=O)c4ccc(F)cc4)C3)n2)c1 (stereo not given) | 16.8%
40 | Cc1ccc(COc2ccc(/C=N/NC(=O)CN3CCCCC3)cc2)cc1 | -108% (active)
41 | COc1cccc(NC(=O)CN(C)C(C)C(=O)Nc2ccc(C#N)cc2)c1 (stereo not given) | 3.52%
42 | CC1=C(C(=O)OC2CCCCC2)C(c2ccccc2F)NC(=O)N1 (stereo not given) | 8.03%
43 | COc1ccc(NC(=O)CN2C(=O)CSC2=O)cc1 | 5.91%
44 | O=C(c1ccc(OC2CCN(C/C=C/c3ccc(F)cc3)CC2)cc1)N1CCCCC1 | -73.2% (active)

Row | SMILES | activity change
45 | COCOCCn1cc(CN2CCS(=O)(=O)N(Cc3ccc(-c4ccccc4)cc3)C(CC(C)C)C2=O)nn1 (stereo not given) | -28.9%
46 | COC(=O)[C@@H](Cc1ccccc1)NC(=O)NCCc1ccccc1 | -9.89%
47 | O=C(NCc1ccccc1CN1CCCC1)c1cccc(S(=O)(=O)Nc2ccc(F)cc2)c1 | -81.1% (active)
48 | Cc1c(NC(=O)COC(=O)/C=C/c2cccc(F)c2)c(=O)n(-c2ccccc2)n1C | 1.3%
49 | CCNC(=O)COc1cc(C)c(Br)c(C)c1 | -198% (active)
50 | O=C(C1CCN(C2CCN(Cc3cccc4c3OCO4)CC2)CC1)N1CCOCC1 | 1.54%
51 | Cc1ccccc1NC(=O)Cc1nc(COC(=O)CNC(=O)c2ccc(Cl)cc2Cl)cs1 | -9.74%
52 | CN(C)/C=C(/C(=O)c1ccc(Cl)cc1)S(=O)(=O)c1ccccc1 | 3.05%
53 | COc1cc(NC(=O)C2=C(C)OCCS2)c(Cl)cc1C(=O)NCCCN1CCCC(C)C1 (stereo not given) | -7.47%
54 | COc1ccc(C(=O)C2CCCN(Cc3cccn3-c3ccccn3)C2)c(C)c1 (stereo not given) | -108% (active)
55 | O=[N+]([O-])c1ccc(C(S(=O)(=O)Cc2ccccc2)S(=O)(=O)Cc2ccccc2)cc1 | -21.9%
56 | Cc1ccccc1Nc1nc(N)nc(CN2CCN(c3ccccn3)CC2)n1 | -0.0863%
57 | CN(C(=O)c1cccc(NC(=O)Cc2cccc([N+](=O)[O-])c2)c1)C1CCCCC1 | 18.4%
58 | C[C@@H]1CN([C@@H](C)CO)C(=O)c2cc(NS(C)(=O)=O)ccc2O[C@@H](C)CCCCO[C@H]1CN(C)C(=O)Nc1ccc2c(c1)OCO2 | 11.4%
59 | C[C@@H]1CN([C@@H](C)CO)C(=O)CCCn2nncc2CO[C@@H]1CN(C)S(=O)(=O)c1ccc(-c2ccccc2)cc1 | 8.36%
60 | COc1cccc(NC(=O)N(C)C[C@@H]2Oc3ncc(Br)cc3C(=O)N([C@@H](C)CO)C[C@H]2C)c1 | -4.03%
61 | CCOc1ccc(N(C)Cc2cc(=O)oc3ccc(OC)cc23)cc1 | -0.899%
62 | O=C(Nc1cccc2ccccc12)NC1CC1 | -0.285%
63 | Fc1ccccc1/C=N/Nc1cc(N2CCCCC2)ncn1 | 11.8%
64 | COc1ccc(N2CC(NS(=O)(=O)c3ccc4ccccc4c3)CC2=O)cc1 (stereo not given) | -102% (active)
65 | O=C(CN1CCN(C(=O)c2cccc(F)c2)CC1)Nc1ccccc1F | -0.253%
66 | Cc1ccc(S(=O)(=O)/N=C2\C=C(NS(=O)(=O)c3ccc(C)cc3)C(=O)c3ccccc32)cc1 | 17.4%

Row | SMILES | activity change
67 | Cc1cc2c(cc1C)N(Cc1ccccc1)C1=NCCCN12 | -15.2%
68 | C/C(COc1ccccc1)=N\NC(=O)c1nnn(-c2nonc2N)c1-c1ccc(C)cc1 | 1.24%
69 | C[C@H]1CN([C@@H](C)CO)C(=O)c2cc(Br)cnc2O[C@H]1CN(C)S(=O)(=O)c1cccs1 | -4.3%
70 | COC(=O)c1c(NC(=O)c2ccccc2F)sc2c1C(C(=O)OC)CC2 (stereo not given) | -2.07%
71 | Cc1noc(/C=C/c2ccco2)c1S(=O)(=O)N1CCC(C(=O)N2CCc3ccccc32)CC1 | -11.8%
72 | COc1ccccc1NC(=O)C1=C(C)Nc2ncnn2C1c1ccc(C)o1 (stereo not given) | 0.24%
73 | Cc1noc(C)c1NC(=O)N(C)C[C@@H]1Oc2cc(Br)ccc2S(=O)(=O)N([C@@H](C)CO)C[C@H]1C | -17.2%
74 | CC(C)(C)N(CC#CCC(O)(c1ccccc1)C1CCCC1)CCO (stereo not given) | -6.97%
75 | C[C@H]1CN([C@@H](C)CO)C(=O)CCCn2cc(nn2)CO[C@@H]1CN(C)C(=O)Nc1ccccc1 | 13.1%
76 | COc1cc(-c2noc(C3CCCN(S(=O)(=O)c4cccc(Cl)c4)C3)n2)cc(OC)c1OC (stereo not given) | -93.6% (active)
77 | COc1ccc(S(=O)(=O)N2CCN(CC(=O)N3CCNC3=O)CC2)cc1OC | 12.9%
78 | CC1CCN(CC(O)COc2ccc(C(=O)c3ccccc3)cc2)CC1 (stereo not given) | -6.71%
79 | CC1=C(C(=O)Nc2cccc(C(=O)NCC(C)c3ccccc3)c2)SCCO1 (stereo not given) | 3.22%
80 | CC[C@]1(C(=O)OC)[C@H]2C(=O)N(Cc3ccccc3)C(=O)[C@H]2[C@H]2CN=C(SCc3ccc(Cl)cc3)N21 | -98.8% (active)
81 | NC(=S)NN=Cc1ccc(OC(=O)COc2cc(Cl)c(Cl)cc2Cl)cn1 | -0.923%
82 | CN1CCN(CCNC(=O)Nc2ccc([N+](=O)[O-])cc2)CC1 | 4.38%
83 | CCc1c(N=O)c(-c2ccccc2)n(O)[n+]1[O-] | -12.8%
84 | CC(=NNC(N)=O)C1CC2CCC1CC2 (stereo not given) | 0.306%
85 | O=C(N/C(=C\c1ccc([N+](=O)[O-])cc1)C(=O)N1CCCCC1)c1ccco1 | -4.37%
